# Reference: PubChem BioAssay (NCATS)
# Results filed as inconclusive are left out. Entries that show only a call come without a potency. Calls of active or inactive are those of the source. Calls follow the shape of the dose curve; as a rule, active = well fitted inhibition curve with a large enough effect; inconclusive = small, poorly fitted or top-dose-only effect; inactive = flat fitted curve, though single readings scatter. Where a SMILES comes first, the peptide text is derived from it. The star is where a group is joined. Cbz = O=C(OCc1ccccc1)*; CH2F = FC*
# Target: Calcium and integrin-binding protein 1 (Homo sapiens) (UniProt Q99828)
# Sequence (Q99828 whole entry, looked up): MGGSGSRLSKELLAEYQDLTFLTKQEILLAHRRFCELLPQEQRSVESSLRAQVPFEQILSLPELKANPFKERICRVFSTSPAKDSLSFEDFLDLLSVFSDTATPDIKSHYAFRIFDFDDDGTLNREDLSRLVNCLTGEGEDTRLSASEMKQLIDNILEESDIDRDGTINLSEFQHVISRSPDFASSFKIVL
# Experiment: Primary qHTS for Identification of Calcium Integrin Binding Protein 1 (CIB1) Competitor (AID 1508620);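 also: GST tagged CIB1 binding a fluorescein labelled alphaIIb integrin peptide tracer; top concentration of the series differs between compounds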
# Details: CIB1-GST / FITC-alphaIIb peptide fluorescence polarization; series mostly up to 57.7 µM
# Summary of the method: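 Fluorescence polarization competition: CIB1-GST (1 uM final) preincubated with compound 15 min at room temperature, then FITC-labeled alphaIIb peptide (100 nM final) added for another 15 min. Polarization read at Ex 480/Em 540.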
row,Structure (SMILES),Potency
1,COc1ccc(/C=C/C(=O)N2CCCC2)cc1,inactive
2,COC(=O)CC[C@H](NC(=O)[C@H](CC(C)C)NC(=O)OCc1ccccc1)C(=O)N[C@@H](Cc1cnc[nH]1)C(=O)N[C@@H](CC(=O)OC)C(=O)CF (Cbz-LE(OMe)HD(OMe)-CH2F),inactive
3,CC1=C[C@H](O)[C@H]2C(C)(C)CCC[C@]2(C)[C@@]1(O)CO,inactive
4,NC(Cc1c[nH]c2ccc(O)cc12)C(=O)O (centres undefined),inactive
5,C[C@@H]1C(=O)O[C@H]2[C@H]1CC[C@@]1(C)C(=O)C=C[C@@](C)(O)[C@H]21,inactive
6,COc1c2c(c(C)c3c1C(=O)OC3)OC1(C)CC(O)C34OC(OC)(CCC3(C)C1C2)OC4(C)CO (centres undefined),inactive
7,CC(=O)O[C@@H]1C(=O)C(C)=C(CCC(C)CC(=O)O)[C@@]2(C)CCCC(C)(C)C12 (some centres undefined),inactive
8,C=C1CCC2(C(=O)OC3OC(CO)C(O)C(O)C3O)CCC3(C)C(=CCC4C5(C)CCC(OC6OC(CO)C(OC7OC(C)C(O)C(O)C7O)C(OC7OCC(O)C(O)C7O)C6O)C(C)(C)C5CCC43C)C2C1 (centres undefined),inactive
9,CC(C)(O)C1CCC2(C)CCCC(C)(O)C2C1 (centres undefined),inactive
10,CCOC(=O)C(CCc1ccccc1)NC(C)C(=O)N1Cc2ccccc2CC1C(=O)O (centres undefined),inactive
11,CC(C)CC(c1c(O)c(C=O)c(O)c(C=O)c1O)C1CCC(C)(O)C2CC(C(C)(C)O)CCC12C (centres undefined),inactive
12,C[C@@H]1O[C@@H](O[C@H]2[C@H](O[C@H]3[C@H](O[C@H]4CC[C@@]5(C)C(CC[C@]6(C)C5CC=C5[C@@H]7CC(C)(C)CC(=O)[C@]7(C)CC[C@]56C)[C@@]4(C)CO)O[C@H](C(=O)O)[C@@H](O)[C@@H]3O)O[C@H](CO)[C@H](O)[C@@H]2O)[C@H](O)[C@H](O)[C@H]1O (some centres undefined),inactive
13,CC(=O)c1[nH]cc(CCC(=O)O)c1CC(=O)O,inactive
14,C=C(C(=O)O)C1CC(O)C2(C)CCCC(C)(O)C2C1 (centres undefined),inactive
15,COc1cc(O)c2c(c1Cl)CC(C)OC2=O (centres undefined),inactive
16,C/C=C(/C)C(=O)O[C@H]1C[C@]2(C)O[C@@H]2[C@@H](OC(C)=O)[C@@]2(C)CC[C@@](O)(C(C)C)[C@H]12,inactive
17,O=C(O)CCc1c(C(=O)O)[nH]c2cc(Cl)cc(Cl)c12,inactive
18,CC1(C)CC[C@]2(C(=O)O)CC[C@]3(C)C(=CCC4[C@@]5(C)C[C@@H](O)[C@H](O)[C@](C)(CO)C5CC[C@]43C)[C@@H]2[C@@H]1O (some centres undefined),inactive
19,C/C=C1/C[N+](C)([O-])C2Cc3c([nH]c4ccccc34)C(=O)CC1C2C(=O)OC (centres undefined),inactive
20,C=C1C(OC(C)=O)CCC2(C)CC3(O)OC(=O)C(C)=C3CC12 (centres undefined),inactive

row,Structure (SMILES),Potency
1,CSC(=O)OCC1=C[C@@H]2OC(=O)C3=CO[C@@H](O[C@@H]4O[C@H](CO)[C@@H](O)[C@H](O)[C@H]4O)[C@H]1[C@@H]32,inactive
2,C=CCc1ccc(O[C@@H]2O[C@H](CO)[C@@H](O)[C@H](O)[C@H]2O)c(O[C@@H]2O[C@H](CO)[C@@H](O)[C@H](O)[C@H]2O)c1,inactive
3,COc1cc(C2Oc3c(OC)cc(/C=C/C(=O)OC4CC(O)(C(=O)O)CC(O)C4O)cc3C2CO)ccc1O (centres undefined),inactive
4,OC[C@@]1(O)CO[C@@H](OC[C@H]2O[C@@H](Oc3ccccc3)[C@H](O)[C@@H](O)[C@@H]2O)[C@@H]1O,inactive
5,O=C(/C=C/c1ccccc1)O[C@@H]1[C@@H](CO)O[C@@](CO)(O[C@H]2O[C@H](CO)[C@@H](O)[C@H](O)[C@H]2O)[C@H]1O,inactive
6,CC1(C)Oc2ncnc(N)c2N=C1c1ccc(C2CCC(CC(=O)O)CC2)cc1 (centres undefined),inactive
7,Cc1occc(=O)c1O[C@@H]1O[C@H](COC(=O)CC(C)(O)CC(=O)O)[C@@H](O)[C@H](O)[C@H]1O (some centres undefined),inactive
8,C=C[C@H]1[C@H](O[C@@H]2O[C@H](CO)[C@@H](O)[C@H](OC(=O)/C=C/c3ccc(O)c(OC)c3)[C@H]2O)OC=C2C(=O)OCC[C@]21O,inactive
9,C/C(=C\CCC1(C)C2CC3C(C2)C31C)C(=O)O (centres undefined),inactive
10,CC(=O)OC[C@]12[C@H](OC(C)=O)[C@H](OC(=O)c3ccccc3)[C@@H]3[C@@H](OC(C)=O)[C@]1(OC3(C)C)[C@H](C)C[C@H](OC(=O)c1ccccc1)[C@@H]2OC(=O)c1ccccc1,inactive
11,CC1(C)CC[C@]2(C(=O)O[C@@H]3O[C@H](CO)[C@@H](O)[C@H](O)[C@H]3O)CC[C@]3(C)C(=CCC4[C@@]5(C)C[C@H](O)[C@H](O[C@@H]6OC[C@@H](O)[C@H](O)[C@H]6O)[C@@](C)(CO)C5CC[C@]43C)C2C1 (some centres undefined),inactive
12,O=C(O)c1cccc(C(=O)CCC2OC(n3cnc4c(=O)[nH]cnc43)C(O)C2O)c1 (centres undefined),inactive
13,C=C1CCC2(OC1)OC1CC3C4CC=C5CC(O)CC(O[C@@H]6OC[C@H](OC(=O)C(O)C(C)CC)[C@H](O)[C@H]6O[C@@H]6O[C@@H](C)[C@H](O)[C@@H](O)[C@H]6O)C5(C)C4CCC3(C)C1C2C (some centres undefined),inactive
14,OC[C@@]1(O)CO[C@H](OC[C@H]2O[C@@H](OC(CCCCc3ccc(O)cc3)CCc3ccc(O)cc3)[C@H](O[C@H]3OC[C@](O)(CO)[C@H]3O)[C@@H](O)[C@@H]2O)[C@@H]1O (some centres undefined),inactive
15,O=C(O)C(Cc1ccccc1)NC(=O)C1CCCN1 (stereo not drawn) (H-Pro-Phe-OH; configuration not given here),inactive
16,COc1ccnc2[nH]cc(C(=O)C(=O)N3CCN(C(=O)c4ccccc4)CC3C)c12 (centres undefined),inactive
17,C[C@H]1[C@H](C)CC[C@]2(C(=O)OC3OC(CO)C(O)C(O)C3O)CC[C@]3(C(=O)O)C(=CCC4[C@@]5(C)CC[C@H](O[C@@H]6O[C@@H](C)[C@H](OC7OC(CO)C(O)C(O)C7O)[C@@H](O)[C@H]6O)C(C)(C)C5CC[C@]43C)[C@H]12 (some centres undefined),inactive
18,CC(NC(=O)CC(=O)O)C(=O)Nc1ccccc1C(N)=O (centres undefined),inactive
19,O=C(C[C@@H]1C(C(=O)O)=CO[C@@H](O[C@@H]2O[C@H](CO)[C@@H](O)[C@H](O)[C@H]2O)/C1=C\CO)OCCc1ccc(O)c(O)c1,inactive
